Potency and affinity values are given separately. Active and inactive are the calls of the source.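 Rule for the calls: active = calorimetric dissociation constant under 10 µM against either the substrate-binding domain or full-length DnaK; inactive = the rest.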

Data on five molecules can be found in PubChem BioAssay AID1495 (Sanford-Burnham Center for Chemical Genomics, 2009).

The target of the assay is Chaperone protein DnaK (Escherichia coli) (UniProt C3TRK2). In words: DnaK beta-domain binding affinity, SAR follow-up, orthogonal assay for DnaK modulator project, biophysical, isothermal titration calorimetry, full-length DnaK (AID 1495). Conditions: purified DnaK. (In ITC the heat of successive injections is recorded.)
On to `Cc1ccc(C(=O)NCc2ccc(Cl)cc2)o1`, for which the molecule was classed as inactive.
With `Cc1ccc(C(=O)NCc2ccc(F)cc2)o1`, the call was inactive.
Turning to `Cc1ccc(CNC(=O)c2ccc([N+](=O)[O-])o2)cc1`, the call was inactive.
Regarding `O=C(NCc1ccccc1F)c1cccs1`, the molecule was classed as inactive.
Regarding `O=C(Nc1ncc2ccccc2n1)c1cccs1`, the outcome was active.
